This is a sample that favours compounds with a hit; in the whole collection about 19% have one here.
RORgamma inh – inhibitors of mouse ROR gamma transcriptional activity; Potency, µM (doses to about 53.6 µM), without a hit: top-dose activity change, negative = inhibition, usual class: inhibitors; Drosophila S2 Gal4-RORgamma UAS-luciferase reporter, 20 h; 310,000 tested, 5.4% active; also: nearly all actives have a fitted effect of over 60% in size
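Read-out: Photinus luciferase luminescence; inhibitors lower reporter signal. Insect Schneider cells with Gal4-ROR gamma fusion under metallothionein promoter, UAS reporter; 700 uM final copper sulfate induction, 20 hr, ambient temperature.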
DT40 TDP1 CPT – growth inhibition of DT40 Tdp1-/-;hTDP1 cells with camptothecin (screen for TDP1 inhibitors) | chicken DT40 Tdp1-/-;hTDP1 cells + 20 nM CPT, ATP luminescence, 48 h | Potency, µM (series often up to 46.2 µM), without a hit: at the highest dose activity change, negative = growth inhibition, usual class: inhibitors | 420,000 tested, 12% active | AID 686979; also: nearly all actives have a fitted effect of over 55% in size
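Cell growth measured by CellTiter-Glo luminescence after a minimum 48 h, 37 C compound exposure with 20 nM CPT in Tdp1-knockout DT40 cells stably expressing hTDP1, seeded 400/well; qHTS titration format.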
DT40 TDP1 no CPT – qHTS for Inhibitors of human tyrosyl-DNA phosphodiesterase 1 (TDP1): qHTS in cells in absence of CPT; AID 686978, 2013; DT40 Tdp1-/- hTDP1 cells, no CPT, ATP luminescence, 48 h; 420,000 tested, 15% active; Potency, µM (series often up to 46.2 µM), for inactives: at the top dose activity change, negative = growth inhibition, usual class: inhibitors; also: nearly all actives have a fitted effect of over 55% in size
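Growth of hTDP1-complemented DT40 Tdp1-knockout cells is measured by ATP luminescence after at least 48 hr compound exposure at 37 °C, with DMSO substituting for the 20 nM CPT used in the parallel screen.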
Gal4-VP16 FLuc – inhibits Gal4-VP16 luciferase reporter, ROR gamma counter-screen; Potency, µM (highest dose often 53.6 µM), without a hit: at the top dose activity, negative = inhibition, actives largely listed as inhibitors; 310,000 tested, 3.5% active; AID 2546; Drosophila S2 Gal4-VP16 UAS-luciferase, luminescence, 20 h;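 also: Gal4-VP16 expression switched on by copper sulfate through the metallothionein promoter; nearly all actives have a fitted effect of over 50% in size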
TDP1 inh – blocks human tyrosyl-DNA phosphodiesterase 1 | recombinant TDP1, AlphaScreen DNA substrate cleavage | Q9NUW8 | 350,000 tested, 0.28% active | AID 485290 | Potency, µM (highest dose often 130 µM), without a hit: at the top dose activity change, negative = inhibition, most hits filed as inhibitors; also: nearly all actives have a fitted effect of over 40% in size
Target sequence (Q9NUW8 whole entry, looked up): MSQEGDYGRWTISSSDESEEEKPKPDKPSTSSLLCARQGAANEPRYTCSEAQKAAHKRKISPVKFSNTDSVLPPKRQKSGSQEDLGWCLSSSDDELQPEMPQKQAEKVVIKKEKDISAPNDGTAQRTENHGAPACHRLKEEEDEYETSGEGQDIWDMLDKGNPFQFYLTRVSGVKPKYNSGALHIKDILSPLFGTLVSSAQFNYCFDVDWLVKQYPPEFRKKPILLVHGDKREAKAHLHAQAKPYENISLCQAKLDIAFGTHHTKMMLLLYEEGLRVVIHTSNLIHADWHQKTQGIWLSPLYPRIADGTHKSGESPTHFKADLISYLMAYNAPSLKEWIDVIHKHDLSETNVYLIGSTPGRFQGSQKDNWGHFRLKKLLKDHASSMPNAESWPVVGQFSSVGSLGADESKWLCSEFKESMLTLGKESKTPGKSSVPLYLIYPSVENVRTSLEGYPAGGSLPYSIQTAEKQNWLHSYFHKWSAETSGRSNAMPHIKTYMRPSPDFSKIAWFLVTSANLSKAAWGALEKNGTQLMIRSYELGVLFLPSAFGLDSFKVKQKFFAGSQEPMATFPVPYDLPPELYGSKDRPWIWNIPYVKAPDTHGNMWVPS
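Steps: enzyme plus compound, 15 min RT; add biotin/phosphotyrosine-FITC oligonucleotide (15 nM final), react 5 min; add donor/acceptor beads (10 ug/ml final), 10 min; read AlphaScreen. Tdp1 at 1 nM final.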
Numbers without * were called inactive; ? = inconclusive; / = no result shown; [ ] = remark or other dose. Calls follow the shape of the dose curve; as a rule, active = well fitted curve in the direction sought with a large enough effect; inconclusive = small, poorly fitted or top-dose-only effect, or another doubt; inactive = no such curve, though single readings can be large; an effect the other way counts as inactive or inconclusive. % is scaled to controls: 0 for no effect and ±100 for the full control effect; potency is read from the fitted curve at half-maximal effect.

SMILES | RORgamma inh | DT40 TDP1 CPT | DT40 TDP1 no CPT | Gal4-VP16 FLuc | TDP1 inh
O=C(Cc1n[nH]c(=O)c2ccccc12)OCC(=O)c1ccc(F)cc1 | / | -1.0% | -5.5% | / | -7.3%
COc1cc(C2C(C(C)=O)=C(O)C(=O)N2CCc2ccc(OC)c(OC)c2)ccc1O (stereo not given) | -12.1% | 7.3% | 1.2% | -0.2% | -8.1%
N#CC(=C(O)COC(=O)CCC1CCCCC1)c1nc2ccccc2[nH]1 | / | 5.8µM* | 5.17µM* | / | /
O=c1[nH]c(=S)c2[nH]c(=S)n(-c3ccccc3)c2[nH]1 | / | 39.2% | 0.7% | / | /
CC1CC(C)CN(C(=O)CSc2nc(Cc3cccs3)nc3ccccc23)C1 (stereo not given) | 30.5% | ? | 20.6µM* | -8.0% | 5.6%
CC(C)(C)C1CCC(OC(=O)c2ccncc2)CC1 (stereo not given) | -1.2% | -1.0% | -26.2% | 21.5% | 1.1%
Cc1cc(N2CCOCC2)n2ncc(-c3ccc(Cl)cc3)c2n1 | -22.5% | 0.7% | -16.4% | ? | -4.1%
COc1ccc(O)c(/C=N/NC(=O)c2ccc(CSc3nc(C)cc(C)n3)cc2)c1 | 1.26µM* | 4.61µM* | 2.91µM* | 2.51µM* | ?
C#CCSc1nc(-c2ccccc2)cc(C(F)(F)F)c1C#N | -28.5% | 2.8% | -21.5% | -6.5% | -3.2%
FC(F)(F)c1nc2ccccc2[nH]1 | -2.8% | ? | -27.2% | -9.8% | 2.4%
CC(=O)Oc1ccc(-c2cccc(C(=O)OCC(=O)N(C)c3ccccc3)c2)cc1 | 2.8% | ? | 23.1µM* | -0.4% | 5.3%
O=C(c1ccc(C(F)(F)F)cc1)N1CCC(=O)N([C@H](COCc2ccc(C(F)(F)F)cc2)Cc2ccccc2)CC1 | ? | 23.1µM* | ? | -9.4%[40.7 µM] | 4.1%[96 µM]
COc1ccc(Br)cc1CNC(=O)c1ccc2c(c1)N(Cc1ccc(C)cc1)CCS2 | / | ? | ? | / | -2.0%
COc1cccc(CN(C)C(=O)C2CCN(S(=O)(=O)c3cccs3)CC2)c1OC | / | -22.2% | ? | / | -2.2%[56.1 µM]
COc1ccc([N+](=O)[O-])cc1C(=O)NC1CCN(Cc2ccccc2)CC1 | / | -1.2% | -22.2% | / | /
CCC(=O)N1CCc2cc(Br)cc(S(=O)(=O)CCC(=O)NCCc3ccccc3Cl)c21 | / | ? | ? | / | -11.8%
O=C(Nc1ccc(Br)cc1)c1cccc(N2C(=O)C3C4CCC(C4)C3C2=O)c1 (stereo not given) | ? | ? | 29.1µM* | -1.2% | 4.7%
COc1ccc(-c2ccnc(-c3ccc(O)cc3)n2)cc1 | -16.4% | 1.64µM* | 1.84µM* | -12.3% | 5.0%
CCc1sc(C(=O)Nc2cccc(C(C)=O)c2)cc1C | 7.94µM* | ? | ? | ? | 2.3%
O=C(NC(=S)NCCN1CCOCC1)c1ccc(F)cc1 | -36.1% | -13.2% | -19.3% | 18.3% | 0.6%
O=C(O)C1CC=CCC1C(=O)Nc1ccccc1 (stereo not given) | ? | 11.7% | -11.1% | 11.8% | 22.4µM*
COc1ccccc1CN1CCOc2ccc(CN3CCCCC3CO)cc2C1 (stereo not given) | / | -4.1%[9.04 µM] | -15.6% | / | /
Cc1cc(/C=C(\C#N)C(=O)NCc2ccccc2)cc(C)c1O | -21.8% | -7.9% | -19.5% | -1.6% | /
CCOC(=O)c1c(-c2ccc(C)o2)csc1NC(=O)COC(=O)c1cccs1 | ? | ? | 18.4µM* | 20µM* | 2.5%[56.1 µM]
COC/C=C/C1=CC2=CC(=O)C(C)(OC(=O)c3cnc4ccccc4n3)C(=O)C2=CN1C1CC1 (stereo not given) | / | ? | 20.6µM* | / | -5.3%[12.3 µM]
CC1(C(=O)NCc2ccccc2)Cc2c(-c3ccc4c(c3)OCO4)ccnc2O1 (stereo not given) | / | 0.651µM* | 0.82µM* | / | /
